Screening results deposited in PubChem by National Center for Advancing Translational Sciences (NCATS).
Cycloheximide cs = Cycloheximide Counterscreen for Small Molecule Inhibitors of Shiga Toxin; cell reporter, cycloheximide protein synthesis inhibition counterscreen; max response, %; 12% of 300,000 active; AID 2314, 2010; in the data active = max response mostly above about 13%, no sharp cut-off; inactive = mostly below about 14%; note: read at 38.3 µM for the half of the compounds with a filed dose; 0% is about no effect
Pf growth 48h = Primary qHTS for delayed death inhibitors of the malarial parasite plastid, 48 hour incubation; P. falciparum luciferase growth in erythrocytes, 48 h; Potency, µM (doses to about 28.7 µM), without a hit: at the top dose activity change, negative = inhibition, usual class: inhibitors; 5.9% of 310,000 active; AID 504832, 2011; note: potency is the fitted concentration of half-maximal effect; % is set by controls: 0 for no effect and ±100 for the full control effect
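Firefly luciferase activity from engineered P. falciparum reports growth; inhibitors lower the luminescent signal. Cultures contained 2% hematocrit erythrocytes at 0.1% final parasitemia.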
Shiga toxin inh = A qHTS for Small Molecule Inhibitors of Shiga Toxin. Vero cells, Shiga toxin protein synthesis inhibition reporter. inhibition, % at 38.7 µM. 9.2% of 290,000 active; in the data active = inhibition mostly above about 28%, no sharp cut-off; inactive = mostly below about 43%; note: 0% is about no effect
Pf growth 96h = Primary qHTS for delayed death inhibitors of the malarial parasite plastid, 96 hour incubation. P. falciparum luciferase reporter growth, 96 h. Potency, µM (doses to about 28.7 µM), for inactives: at the highest dose activity change, negative = inhibition, usual class: inhibitors. 6.9% of 320,000 active. AID 504834, 2011; note: potency is the fitted concentration of half-maximal effect; % is set by controls: 0 for no effect and ±100 for the full control effect
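P. falciparum expressing integrated firefly luciferase, in erythrocytes at 2% hematocrit, 0.05% parasitemia, incubated with compounds 96 h at 37 C, 5% CO2. Growth inhibition read as loss of luminescence; two-generation exposure targets delayed-death apicoplast inhibitors.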
* marks the source's active call; other numbers are inactive results; [ ] = remark or other dose. The list is not random: actives were taken first. Their share in the collection is about 21%. Unless noted, calls come from the whole dose curve; as a rule, active = well fitted inhibition curve with a large enough effect; inconclusive = small, poorly fitted or top-dose-only effect, or another doubt; inactive = no such curve, though single readings can be large or run the other way.

CC(C)C[C@@H](NC(=O)[C@@H](Cc1ccccc1)NC(=O)c1cnccn1)B(O)O was read as Pf growth 48h 0.12µM* and Pf growth 96h 0.034µM*.
For COc1ccc(CNc2nc3c(c(=O)n(Cc4ccc(F)cc4)c(=O)n3C)n2C)cc1 the results were Cycloheximide cs 4, Pf growth 48h 9.3µM*, Shiga toxin inh 11 and Pf growth 96h -25%.
Cc1ccc2nc(C)c(C(=O)NN=C3CCN(C)CC3)n2c1 was read as Cycloheximide cs -3, Pf growth 48h 18%, Shiga toxin inh 7 and Pf growth 96h -12%.
`COc1cc(/C=C/C(=O)c2ccc(C)cc2)ccc1OCC#N` gave Cycloheximide cs 81*, Pf growth 48h inconclusive, Shiga toxin inh 107* and Pf growth 96h inconclusive.
`COc1cccc(C(=O)c2ncc(C(F)(F)F)cc2Cl)c1` gave Cycloheximide cs 28, Pf growth 48h -26%, Shiga toxin inh 34* and Pf growth 96h inconclusive.
COc1ccccc1NCc1nnc(-c2ccccc2)o1 was read as Cycloheximide cs 20*, Pf growth 48h 0%, Shiga toxin inh 14 and Pf growth 96h -92%.
Screening COC(=O)C(Cc1ccc(OC(=O)c2ccccc2C)cc1)N1Cc2ccccc2C1=O (stereo unspecified) returned Cycloheximide cs 33*, Pf growth 48h 28%, Shiga toxin inh active and Pf growth 96h 33%.
For O=C(N/N=C/c1ccc(Cl)c([N+](=O)[O-])c1)c1ccc2nc[nH]c2c1 the results were Cycloheximide cs -7, Pf growth 48h 3.3µM*, Shiga toxin inh -3 and Pf growth 96h inconclusive.
For Cc1ccc(NC(=O)COC(=O)C2CC3CCCC(C2)C3=O)c([N+](=O)[O-])c1 (stereo unspecified) the results were Pf growth 48h 2% and Pf growth 96h 9%.
`COc1ccc(C(CNC(=O)/C=C/c2c(Cl)nc3ccccn23)N(C)C)cc1` (stereo unspecified) gave Cycloheximide cs 9, Pf growth 48h -18%, Shiga toxin inh 2 and Pf growth 96h inconclusive.
`CCc1nc2ccc(C(=O)N3CCN(c4ccc([N+](=O)[O-])cc4)CC3)cc2nc1CC` gave Cycloheximide cs -1, Pf growth 48h inconclusive, Shiga toxin inh -1 and Pf growth 96h inconclusive.
O=C(N/N=C\c1ccc(Sc2ccccn2)o1)c1cccc(F)c1 was read as Cycloheximide cs 18*, Pf growth 48h -5%, Shiga toxin inh 62 and Pf growth 96h 22%.
Screening O=C(Nc1ccccc1C(=O)O)c1ccc(CN2C(=O)c3ccccc3C2=O)cc1 returned Cycloheximide cs 1, Pf growth 48h 2%, Shiga toxin inh -13 and Pf growth 96h -8%.
Screening CN(CCN1CCOCC1)Cc1nc(-c2ccc(Cl)cc2)no1 returned Cycloheximide cs 2, Pf growth 48h -20%, Shiga toxin inh 11 and Pf growth 96h -7%.
`Cc1c(C(=O)NN)nc2ccccn12` gave Cycloheximide cs 7, Pf growth 48h 20%, Shiga toxin inh 20 and Pf growth 96h 0%.
For Cc1nc(Nc2ccncc2)c2oc3ccccc3c2n1 the results were Cycloheximide cs -4, Shiga toxin inh -20 and Pf growth 96h -2%[5.75 µM].
COc1ccc(OC)c(NC(=O)CC2SC(=Nc3ccccc3)N(CCc3ccccn3)C2=O)c1 (stereo unspecified) was read as Cycloheximide cs 7, Pf growth 48h 15µM*, Shiga toxin inh -11 and Pf growth 96h 4.7µM*.
Screening CN(C)CCN(C)Cc1c2ccccc2c(CN(C)CCN(C)C)c2ccccc12 returned Cycloheximide cs 1, Pf growth 48h 6.6µM*, Shiga toxin inh 20 and Pf growth 96h 1.7µM*.
For O=C(CS(=O)(=O)c1ccccc1)Nc1nccs1 the results were Cycloheximide cs -1, Pf growth 48h 5%, Shiga toxin inh -3 and Pf growth 96h 0%.
For CCOc1cccc(-c2cc(-c3n[nH]c(=S)n3CC)c3ccccc3n2)c1 the results were Cycloheximide cs 0, Pf growth 48h 13µM*, Shiga toxin inh 13 and Pf growth 96h 12µM*.
For COc1cc2c(cc1OC)-c1cc(N3CCc4ccccc43)nc(=O)n1CC2 the results were Cycloheximide cs 1, Pf growth 48h inconclusive, Shiga toxin inh -4 and Pf growth 96h 12µM*.
`CCCC1S/C(=N/N=C/c2ccc(OC)cc2)N(Cc2ccc(OC)cc2)C1=O` (stereo unspecified) gave Cycloheximide cs 19, Pf growth 48h inconclusive, Shiga toxin inh 11 and Pf growth 96h 10µM*.
OC1c2cc(Br)ccc2N=C2CCCN21 (stereo unspecified) was read as Cycloheximide cs -4, Pf growth 48h 8.3µM*, Shiga toxin inh -17 and Pf growth 96h 10µM*.
Screening COc1ccc(NCC(=O)N/N=C/C=C/c2ccccc2[N+](=O)[O-])cc1 returned Cycloheximide cs -3, Pf growth 48h 6%, Shiga toxin inh 6 and Pf growth 96h 7%.
For Cc1ccc(S(=O)(=O)NC2=NCN(C(C)C)CN2)cc1 the results were Cycloheximide cs 0, Pf growth 48h -10%, Shiga toxin inh 2 and Pf growth 96h inconclusive.
`Cc1nn(-c2ccccc2)c(C)c1C(=O)NCCc1ccccc1` gave Cycloheximide cs 33*, Pf growth 48h 63%, Shiga toxin inh 74* and Pf growth 96h 79%.
`CCCCSc1nc2c(cnn2-c2ccc(F)cc2)c(=O)[nH]1` gave Cycloheximide cs -4, Pf growth 48h 19%, Shiga toxin inh -6 and Pf growth 96h 3%.
For Cc1cccn2c(=O)c(C=O)c(NCc3ccccc3)nc12 the results were Cycloheximide cs 5, Pf growth 48h 75%, Shiga toxin inh 20 and Pf growth 96h 15%.
For Cc1ccccc1-n1nc(-c2cccnc2)cc1C(=O)NN the results were Cycloheximide cs 9, Pf growth 48h -15%, Shiga toxin inh -5 and Pf growth 96h -29%.
CCOC(=O)c1ccccc1NC(=O)COC(=O)CSc1ccccc1 was read as Pf growth 48h 0% and Pf growth 96h 80%.
Screening Cc1ccc(S(=O)(=O)CC(=O)c2cc(C)c(OC(=O)N(C)C)c(C)c2)cc1 returned Cycloheximide cs 19, Pf growth 48h inconclusive, Shiga toxin inh 40 and Pf growth 96h -1%.
Nc1nonc1-n1nnc(C(=O)N/N=C/c2ccncc2)c1CSc1ccccc1 was read as Cycloheximide cs 1, Pf growth 48h 35%, Shiga toxin inh -9 and Pf growth 96h 52%.
For COc1cccc(NC(=O)COc2ccc(Br)c(C)c2)c1 the results were Cycloheximide cs 12*, Pf growth 48h 24%, Shiga toxin inh 10 and Pf growth 96h -6%.
`COc1ccccc1OCC(=O)Nc1ncc(C)s1` gave Pf growth 48h 138% and Pf growth 96h 184%.
For CC(C)NC(=O)c1ccc(-c2ccc(Cl)c(C(F)(F)F)c2)o1 the results were Cycloheximide cs -4, Shiga toxin inh -9 and Pf growth 96h 3.3µM*.
